Measured values published in PubChem BioAssay AID1063 (University of Pittsburgh Molecular Library Screening Center, 2008).
About 18,000 (9%) of roughly 200,000 compounds were called active. Rule as the data show it: active = inhibition above about 50%; inactive = the rest. The entries come from a sample that favours actives as a whole.

Assay: Leishmania major promastigote growth inhibition, primary screen (AID 1063);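 also: promastigotes grown with compound for 44 hours at 28 °C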
Conditions: Leishmania major promastigotes, resazurin fluorescence viability; at 10 µM; active compounds read high

| SMILES | inhibition |
| --- | --- |
| CCN(CC)CC(=O)Nc1sc2c(c1C(=O)c1ccccc1C)CCC2 | 47.2% (inactive) |
| COc1ccc2c(c1)C(SCC(=O)NCc1ccccc1)CC(C)(C)O2 (centres undefined) | -6.83% (inactive) |
| CC(=O)N(CN1C(=O)C2C3C=CC(C3)C2C1=O)c1cccc(Cl)c1 (centres undefined) | -6.29% (inactive) |
| Cc1c(NC(=O)C(C)OC(=O)c2cc3c4ccccc4n(C)c3s2)c(=O)n(-c2ccccc2)n1C (centres undefined) | 88.6% (active) |
| Cc1ccc(NC(=S)N(CCN(C)C)Cc2cccs2)cc1C | 23.8% (inactive) |
| COCCNC(=O)c1ccc(N2CCC3(CC2)OCCO3)c([N+](=O)[O-])c1 | 73.7% (active) |
| CC1CN(S(=O)(=O)c2ccc(C(=O)Nc3sccc3C(N)=O)cc2)CC(C)O1 (centres undefined) | 6.76% (inactive) |
| O=C1OC(/C=C/c2ccccc2)=NC/1=C/c1ccco1 | -4.68% (inactive) |
| O=C(Nc1ccc(NC(=O)c2ccco2)c(Cl)c1)c1cccc([N+](=O)[O-])c1 | -5.27% (inactive) |
| Cc1ccc(-n2c(C)cc(/C=N\NC(=O)CC(=O)NC(C)C)c2C)cc1 | -3.17% (inactive) |
| CC(=O)N1CCc2cc(Br)cc(S(=O)(=O)CCC(=O)Nc3c(C)n(C)n(-c4ccccc4)c3=O)c21 | -1.11% (inactive) |
| CC1CCCCC1NC(=O)/C(C#N)=C/C=C/c1ccccc1[N+](=O)[O-] (centres undefined) | 69% (active) |
| O=C(c1ccc(F)cc1)N1CCC(n2nnc3ccccc32)CC1 | 1.08% (inactive) |
| CC(C)(C)C(=O)CN1C2=NCCN2c2ccccc21 | -5.39% (inactive) |
| CCCCCC1CCC(c2nnc(SCC(C)=O)o2)CC1 (centres undefined) | -9.46% (inactive) |
| CCCCCCn1c(CN2CCCCC2)nc2c1c(=O)n(C)c(=O)n2C | 6.89% (inactive) |
| O=C(c1cccs1)N1CCCC(c2nc(-c3ccc(F)cc3)no2)C1 (centres undefined) | -8.27% (inactive) |
| O=Cc1ccc(OCc2cn3ccccc3n2)cc1 | -8.44% (inactive) |
| COC(=O)c1ccccc1NC(=O)C1CC(=O)N(c2ccc(OC)cc2)C1 (centres undefined) | -10.5% (inactive) |
| CCOC(=O)CCCNC(=O)COC(=O)/C=C/c1ccc2c(c1)OCO2 | -1.67% (inactive) |
| Cn1c(C(=O)NCCCN2CCCCC2)cc2sccc21 | 74.1% (active) |
| Cc1ccc(-c2noc(CCC(N)=O)n2)cc1 | -4.98% (inactive) |
| COc1ccc(C2CC(c3ccccc3)=NN2C(=O)c2ccc(Cl)c([N+](=O)[O-])c2)cc1 (centres undefined) | 31.9% (inactive) |
| COc1ccc(C2Nc3ccccc3C(=O)N2c2ccc(Cl)cc2)cc1Cn1cc([N+](=O)[O-])cn1 (centres undefined) | 53.1% (active) |
| Cn1c(SCC(=O)OC2CCCCC2)nnc1-c1ccc(S(=O)(=O)N2CCCC2)cc1 | -0.74% (inactive) |
| Cc1ccc(OCCCCN2CCCCC2)c(Br)c1 | 97.8% (active) |
| O=C(CN1CCN(c2ccc(Cl)cc2)CC1)NCc1cccs1 | -4.73% (inactive) |
| COc1ccccc1NC(=O)CCCc1c[nH]c2ccccc12 | -1.94% (inactive) |
| CCC1(CC)NC(=O)N(Cc2nc3ccccc3s2)C1=O | -8.89% (inactive) |
